# Assay outcomes: PubChem BioAssay, The Scripps Research Institute Molecular Screening Center
# MITF inh – inhibitors of human MITF. AID 1259374. inhibition, % at 2.6 µM. hit rate 0.91% among 650,000. AlphaScreen MITF homodimerization, bead proximity signal; in the data active means inhibition above about 50%;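 further: 0% = vehicle wells with protein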
# Target sequence (O75030 whole entry, looked up): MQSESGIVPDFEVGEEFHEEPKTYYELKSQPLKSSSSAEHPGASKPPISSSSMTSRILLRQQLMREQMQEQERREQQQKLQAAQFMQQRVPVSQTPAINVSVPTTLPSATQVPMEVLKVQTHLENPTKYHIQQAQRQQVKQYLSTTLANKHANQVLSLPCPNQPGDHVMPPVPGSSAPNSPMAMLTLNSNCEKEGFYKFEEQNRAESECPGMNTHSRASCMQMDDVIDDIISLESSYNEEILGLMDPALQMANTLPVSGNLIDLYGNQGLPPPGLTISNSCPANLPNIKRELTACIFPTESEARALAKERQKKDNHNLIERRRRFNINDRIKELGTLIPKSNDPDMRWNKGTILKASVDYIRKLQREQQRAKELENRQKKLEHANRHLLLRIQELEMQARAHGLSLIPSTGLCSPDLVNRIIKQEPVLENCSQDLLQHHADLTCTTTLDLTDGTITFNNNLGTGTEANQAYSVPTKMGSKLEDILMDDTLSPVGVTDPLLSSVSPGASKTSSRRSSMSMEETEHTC
# TEAD-YAP block – TEAD-YAP interaction inhibition | HEK-TIYL cells, TEAD-Gal4/YAP UAS-luciferase luminescence | inhibition, % at 9.12 µM | hit rate 1.4% among 640,000; in the data active means inhibition above about 32%;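 further: 0% = median of test compound wells and 100% = reference inhibitor wells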
# FBW7 act – human FBW7 E3 ligase activation, primary screen; normalized activity (activation), % at 26.1 µM; AID 1259310; Q969H0; hit rate 0.13% among 650,000; AlphaScreen FBW7–phospho-cyclin E peptide binding, activator screen; in the data active means normalized activity above about 1.9%;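 further: purified mutant Fbw7 with reduced substrate affinity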
# GPR151 ag – activates the human receptor GPR151; Q8TDV0; activation, % at 11.2 µM; PathHunter beta-arrestin GPR151 cells, luminescence; hit rate 1% among 650,000; in the data active means activation above about 4.9%;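 further: 0% = median of compound wells and 100% = cells with positive control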
# GPR151 confirm – human GPR151 activation, confirmation screen | shares compounds with GPR151 ag | GPR151 PathHunter beta-arrestin cells, luminescence, 90 min; % of EA-reagent control over plate median | activation, % at 11.2 µM | 6,700 tested, under 10 active | AID 1508609;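 active means mean percent activation across replicates above the confirmation screen cutoff of 4.91%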
# GPR119 counter – counter-screen for GPR151 activators: effect on human GPR119 | AID 1508611 | GPR119 PathHunter beta-arrestin cells, luminescence, 90 min; 0 = compound-well median, 100 = enzyme-acceptor control | hit rate 0.3% among 6,700 | shares compounds with GPR151 ag | activation, % at 11.2 µM;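 active means mean percent activation in the counterscreen above 29.09%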;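 further: counterscreen on off-target GPR119 to flag nonselective hits from the GPR151 activator screen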
# Numbers without * were called inactive; / = no result given; ! = a repeat was not active. In the library only some 3.5% were active in any assay of this set; here they are far more common.
SMILES,MITF inh,TEAD-YAP block,FBW7 act,GPR151 ag,GPR151 confirm,GPR119 counter
CCN(C(=O)NCc1noc2ccccc12)c1ccccc1,-5,-9,0,5.6*,0,2
CN1CCN(/N=C(\NO)c2nonc2N)CC1,-18,-25,0,13*!,0,-1
CCc1ccccc1N(CC(=O)Nc1ccccc1SC)S(C)(=O)=O,4,0,0,5.6*,0,-6
Cc1nc(N2CCCCC2)c2c(C)c(C(=O)N3CCN(c4ccccc4)CC3)sc2n1,3,12,0,5.3*,0,-1
COc1ccc(C(Nc2cc(C)ccn2)c2ccc3ccc(C)nc3c2O)cc1OC (stereo not drawn),20,28,0,0,/,/
O=C(N/N=C/C=C/c1ccc([N+](=O)[O-])o1)c1cccc(O)c1,22,7,0,0,/,/
CCCNc1nccc(-c2c(-c3ccc(F)cc3)nc3n2[C@H](CO)C[C@@H]3C)n1,-9,12,0,0,/,/
COc1ccc(Cl)cc1NC(=O)CSc1nccn1-c1ccccc1C,-1,-2,0,5.2*,-1,-13
CC(=O)c1cccc(-c2nc(Nc3ccccc3)c3ncn(Cc4ccc(C(F)(F)F)cc4)c3n2)c1,3,-6,0,0,/,/
O=c1cc(Cc2ccccc2)nc2c(-c3ccccc3)c[nH]n12,3,16,0,7.4*,1,5
COc1cccc(NC(=O)c2cc3c(=O)n4cccc(C)c4nc3s2)c1,-4,-5,0,0,/,/
O=C(c1ccco1)N1CCN(Cc2nc(N3CCOCC3)c3ccc(Cl)cc3n2)CC1,-18,1,0,0,/,/
CCCNCCC1CCC(=O)N1CCc1cccc(OC)c1 (stereo not drawn),9,-11,0,6.7*,-1,10
O=C(CNS(=O)(=O)c1ccccc1)Nc1c(-c2ccccc2)c2cc(Br)ccc2[nH]c1=O,5,9,0,1,/,/
O=C(Cn1cc2c(n1)CCCC2)N1CCc2ccccc2C1,11,8,0,0,/,/
COC(CNC(=O)c1c(O)nc2ccccn2c1=O)OC,6,-8,0,-2,/,/
CC(C)CN1C(=O)CCC1CCNCc1cccc(F)c1 (stereo not drawn),-3,3,1,-1,/,/
Cc1sc2nc(Cc3ccccc3)n(C3CCN(CC(N)=O)CC3)c(=O)c2c1C,5,0,0,6.1*,1,-8
CCOC(=O)c1c(NC(=O)COc2ccc3c(C)cc(=O)oc3c2)sc2c1CCC(C)C2 (stereo not drawn),-5,3,0,5.4*,0,10
COc1ccc(-c2cc(=O)oc3c(O)c(O)ccc23)cc1,-3,14,0,8.2*,-1,1
C/C=C/c1ccc(OCCCNC)c(OC)c1,31,-15,0,6.1*,0,6
CCn1c2ccccc2n2c(=O)n(CC(=O)NCC3COc4ccccc4O3)nc12 (stereo not drawn),-5,13,1,7.5*,2,7
CC(=O)Nc1ccc(OC(=O)N2CCC(C)CC2)cc1,7,23,0,5.3*,1,1
O=C(Cn1nnc(-c2ccccc2)n1)N/N=C/c1cc([N+](=O)[O-])cc([N+](=O)[O-])c1O,2,-3,0,3,/,/
NN1C(=O)/C(=C/c2cccs2)NC1=S,14,1,0,0,/,/
SMILES,MITF inh,TEAD-YAP block,FBW7 act,GPR151 ag,GPR151 confirm,GPR119 counter
CN1C(=O)N(C)C(c2ccccc2Cl)C2=C1CC(C)(C)CC2=O (stereo not drawn),1,-1,0,1,/,/
O=C1NC(=O)C(=Cc2ccc(OCc3ccccc3)c(C(=O)O)c2)C(=O)N1,11,7,-1,5.6*,0,-1
CNC(=O)/C(=C/c1cccc([N+](=O)[O-])c1)NC(=O)c1ccc(C(C)(C)C)cc1,3,1,0,6.0*,0,-3
O=C(N/N=C/c1cc(Cl)cc([N+](=O)[O-])c1O)c1ccccc1O,7,-1,-1,5.1*,-1,4
COc1ccc2ccccc2c1CN1CCN(C(=O)c2cccnc2)CC1,50,0,0,-1,/,/
CC(C)c1ccc(NC(=O)CC(=O)Nc2ccc3nc4n(c(=O)c3c2)CCCCC4)cc1,1,5,0,-1,/,/
N#Cc1ccc(OCC(=O)OCc2cccc(F)c2)cc1,2,-5,0,1,/,/
CSc1ccccc1C(=O)Nc1nc(-c2ccccn2)cs1,28,14,-2,-1,/,/
Fc1ccc(C2=CC(c3ccc(Cl)cc3)n3c(nc4ccccc43)N2)cc1 (stereo not drawn),-12,-13,0,1,/,/
CCCN1CC=C2C(C#N)=C(N)C(C#N)(C#N)C(c3c(OC)ccc4ccccc34)C2C1 (stereo not drawn),4,-7,0,0,/,/
COc1cccc(CCC(=O)N2CCCC(N3CCC(CO)CC3)C2)c1 (stereo not drawn),12,10,0,8.1*,0,-10
C=CCN1C(=S)NC2CS(=O)(=O)CC21 (stereo not drawn),-8,-10,0,2,/,/
O=C1CCCN1CCn1cnc2c(Nc3ccc4c(c3)OCO4)nc(N3CCN(Cc4ccc5c(c4)OCO5)CC3)nc21,8,8,0,5.1*,0,-7
COc1ccc(C2Oc3nc(SC)nnc3-c3ccccc3N2C(C)=O)cc1OC (stereo not drawn),9,2,0,0,/,/
O=C(Cn1nc2oc3ccccc3n2c1=O)NC1CCCC1,-4,2,0,7.8*,0,9
O=[N+]([O-])c1ccccc1N1CCN(S(=O)(=O)c2ccc3ccccc3c2)CC1,1,6,0,3,/,/
O=C(CCn1nnc2ccccc21)N/N=C\c1cc([N+](=O)[O-])ccc1O,42,10,0,1,/,/
CC(C)CCOc1ccc(-c2nn(-c3ccccc3)cc2/C=c2\sc3nc(-c4cccs4)nn3c2=O)cc1,28,-3,0,7.0*,-1,14
COc1ccccc1N1CCN(C2CCCN(Cc3ccccc3O)C2)CC1 (stereo not drawn),13,8,0,8.0*,0,2
Nc1nc(Nc2ccc(Oc3ccccc3)cc2)cc(-c2csc3ccccc23)n1,5,52*,0,6.7*,0,2
COc1ccc(C(=O)N2CCN(Cc3ccc4ccccc4c3)CC2)cc1,47,36*,-1,7.7*,1,-1
Cc1cnc(C(=O)OCC(=O)c2cc(C)n(CCc3ccc(F)cc3)c2C)cn1,2,0,0,8.1*,1,8
CC1=C(C(=O)OCCOc2ccccc2)C(c2cccc(O)c2)C2=C(CC(c3ccccc3)CC2=O)N1 (stereo not drawn),8,6,2,14*,0,8
